# Experimental data: PubChem BioAssay (NCATS)
# Values joined by “and” are separate entries in the source; they are usually repeats but may differ in a detail not shown here. Equal values may be shown once. Results filed as inconclusive are left out. A call without a number means that no potency is given here. Active and inactive are the calls of the source. Unless noted, calls follow the shape of the dose curve; as a rule, active = well fitted curve in the direction sought with a large enough effect; inconclusive = small, poorly fitted or top-dose-only effect, or another doubt; inactive = no such curve, though single readings can be large; an effect the other way counts as inactive or inconclusive.
# Legend:
# [1] = molecular target: Alpha-galactosidase A (Homo sapiens) (UniProt P06280); assay: Counterscreen for Glucocerebrosidase Inhibitors: qHTS Assay for Human alpha-Galactosidase at pH 4.5 (AID 992)
# Alpha-galactosidase A (Homo sapiens), sequence (P06280 whole entry, looked up): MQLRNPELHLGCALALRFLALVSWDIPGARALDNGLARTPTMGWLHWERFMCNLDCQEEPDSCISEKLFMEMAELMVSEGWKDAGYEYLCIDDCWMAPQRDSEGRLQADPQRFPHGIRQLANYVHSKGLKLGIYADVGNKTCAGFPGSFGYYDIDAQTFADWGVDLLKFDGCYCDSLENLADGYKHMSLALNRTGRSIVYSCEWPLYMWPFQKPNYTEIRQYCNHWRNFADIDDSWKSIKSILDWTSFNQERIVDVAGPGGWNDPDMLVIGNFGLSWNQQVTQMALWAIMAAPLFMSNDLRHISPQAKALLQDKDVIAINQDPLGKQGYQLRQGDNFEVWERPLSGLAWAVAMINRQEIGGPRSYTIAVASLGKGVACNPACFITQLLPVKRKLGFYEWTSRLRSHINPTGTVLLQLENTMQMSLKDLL
# In short: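 Human enzyme (2 nM) with 80 uM 4-methylumbelliferyl alpha-D-galactopyranoside in 50 mM citric acid, 0.005% Tween-20, pH 4.5, 20 min at room temperature. Compounds 0.7 nM–77 uM; fluorescence Ex 365/Em 440 after pH 10 stop; AC50 from Hill fits.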
# [2] = molecular target: alpha-glucosidase (Oryza sativa, rice) (UniProt Q653V4); assay: Counterscreen for Glucocerebrosidase Inhibitors: qHTS Assay for Rice alpha-Glucosidase at pH 5.0 (AID 997)
# In short: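 Rice alpha-glucosidase (4 nM final) with 400 uM 4-methylumbelliferyl-alpha-D-glucopyranoside in citrate buffer pH 5.0, 20 min at room temperature, stopped at pH 10; fluorescence 365/440 nm, compounds 0.7 nM–77 uM, AC50 from Hill fits.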
# [3] = Validation of Assay for Modulators of Lamin A Splicing (AID 1459; active = well fitted curve in the direction sought with a large enough effect in the signal ratio; the % refers to the signal ratio;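 also: cells exposed to compound for two days before reading; ratio rise marks activators and ratio drop marks inhibitors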)
# In short: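 Splicing correction is reported by an EGFP-containing lamin A minigene in stably transfected S3 HeLa cells, while DsRed2 controls for viability and nonspecific signal. Cells are exposed to compounds for 48 hrs before the GFP over RFP ratio is taken.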
# [4] = qHTS Assay for Lipid Storage Modulators (AID 1519; calls by dose curve); settings: Drosophila S3 cells, BODIPY lipid droplet/cell ratio, laser cytometry, cells loaded with oleic acid; for activity change, negative = inhibition: at 57.5 µM (top of the series)
# In short: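 Cells seeded at 5,000 per well were treated with compounds over a concentration series and loaded with oleic acid (400 uM, as added). Lipid droplet fluorescence (488 nm excitation, 500-530 nm channel) was read by laser-scanning cytometry and normalized to 20 uM Triacsin C.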
# [5] = molecular target: DNA repair nuclease/redox regulator APEX1 (Homo sapiens) (UniProt P27695); assay: qHTS Validation Assay for Inhibitors of the Human Apurinic/apyrimidinic Endonuclease 1 (APE1) (AID 1705; also: potency is read from the fitted curve at half-maximal effect;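 as to activity change, negative = inhibition: TAMRA fluorescence gain over two minutes as APE1 cuts a quenched THF abasic duplex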)
# DNA repair nuclease/redox regulator APEX1 (Homo sapiens), sequence (P27695 whole entry, looked up): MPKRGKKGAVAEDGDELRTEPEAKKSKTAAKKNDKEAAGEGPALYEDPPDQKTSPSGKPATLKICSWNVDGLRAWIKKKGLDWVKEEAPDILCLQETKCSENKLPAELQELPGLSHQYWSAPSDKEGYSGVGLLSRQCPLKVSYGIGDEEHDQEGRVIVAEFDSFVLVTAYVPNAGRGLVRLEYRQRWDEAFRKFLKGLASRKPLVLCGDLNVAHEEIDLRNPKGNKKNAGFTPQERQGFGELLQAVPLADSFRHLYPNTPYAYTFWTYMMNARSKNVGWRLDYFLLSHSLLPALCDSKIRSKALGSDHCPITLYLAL
# In short: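 Endonuclease activity of human APE1 is followed as dequenching when the enzyme incises a tetrahydrofuran abasic site in a short duplex labelled 5'-TAMRA/3'-BHQ-2 (50 nM final), after 15 min enzyme–compound preincubation at room temperature.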
# [6] = Counterscreen for APE1 Inhibitors: Fluorescent Dye Displacement Validation Assay (AID 1707); also: potency is read from the fitted curve at half-maximal effect
# In short: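 Thiazole Orange (250 nM) bound to 50 nM TAMRA-labelled dsDNA with tetrahydrofuran abasic site; displacement by DNA-binding compounds lowers fluorescence. Buffer 50 mM Tris-HCl pH 7.5, 50 mM NaCl, 2 mM MgCl2, 0.01% Tween-20; endpoint read at 480/540 nm.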
# [7] = molecular target: Endonuclease 4 (Escherichia coli (strain K12)) (UniProt P0A6C1); assay: Counterscreen for APE1 Inhibitors: qHTS Validation Assay for Inhibitors of Endonuclease IV (AID 1708); also: potency is read from the fitted curve at half-maximal effect
# In short: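 qHTS concentration-response format; LOPAC1280 tested under APE1-screen conditions. 2 nM enzyme, 15 min compound preincubation at RT, then 50 nM TAMRA/BHQ-2 abasic substrate; kinetic fluorescence read, three reads at 60 s intervals.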
# [8] = qHTS for differential inhibitors of proliferation of Plasmodium falciparum line 3D7 (AID 1876); also: potency is read from the fitted curve at half-maximal effect
# [9] = qHTS for differential inhibitors of proliferation of Plasmodium falciparum line 7G8 (AID 1815);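 also: parasite growth measured after three days of incubation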; also: potency is read from the fitted curve at half-maximal effect
# [10] = qHTS for differential inhibitors of proliferation of Plasmodium falciparum line GB4 (AID 1816); settings: Potency: Plasmodium falciparum GB4 proliferation inhibition;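 also: parasite growth measured after 72 h incubation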; also: potency is read from the fitted curve at half-maximal effect
# [11] = measured here: cell count channel max response
# [12] = measured here: lipid channel max response
SMILES,outcome [1],outcome [2],outcome [3],"activity change, negative = inhibition [4]","max response [4, 11]","max response [4, 12]",Potency [5],Potency [6],Potency [7],Potency [8],Potency [9],Potency [10]
O=C(O)C1CCNCC1,inactive,inactive,inactive,-0.0209% (inactive),11.3%,10%,inactive,inactive,–,–,–,–
Cc1nc(N=Nc2cc(S(=O)(=O)O)c3cc([N+](=O)[O-])cc(S(=O)(=O)O)c3c2)c(COP(=O)(O)O)c(C=O)c1O,inactive,inactive,inactive,-4.26% (inactive),6.63%,4.35%,2.82 µM (active),10 µM (active),15.8 µM (active),inactive,–,–
NCCC1CCCC(CCN)N1 (configuration not stated),–,–,inactive,-3.87% (inactive),-16%,-17.4%,inactive,inactive,–,inactive,inactive,inactive
O=[N+]([O-])c1cccc2cn[nH]c12,inactive,inactive,inactive,13.6% (inactive),18.6%,36.8%,inactive,inactive,–,inactive,inactive,inactive
CSC(N)=NCCC[C@H](N)C(=O)O,–,–,inactive,-0.616% (inactive),39.8%,26.3%,inactive,inactive,–,inactive,inactive,inactive
CC(=O)NNC(=O)N1Cc2ccccc2Oc2ccc(Cl)cc21,inactive,inactive,inactive,3.63% (inactive) and -0.28% (inactive),-1.09% and 39.5%,4.04% and 30.3%,inactive,inactive,–,inactive,–,inactive
NOCC(=O)O,inactive,inactive,inactive,2.14% (inactive),-5.32%,0.0357%,inactive,inactive,inactive,–,–,inactive
COc1ccc(CCN(C)CCc2ccc(OC)c(OC)c2)cc1OC,inactive,inactive,inactive,-1.77% (inactive) and -1.64% (inactive),7.2% and 26.8%,4.66% and 25.1%,inactive,inactive,–,–,–,–
CCCC[C@@]1(C2CCCC2)Cc2cc(OCC(=O)O)c(Cl)c(Cl)c2C1=O,–,–,inactive,-1.19% (inactive),-23.6%,-27%,inactive,inactive,–,–,8.91 µM (active),12.6 µM (active)
O=c1onc2n1-c1cc(Br)ccc1OC2,inactive,inactive,inactive,3.14% (inactive),64.2%,68.1%,inactive,inactive,inactive,inactive,inactive,inactive
CN1CCC2(CCN3CCc4c(oc5ccccc45)C3C2)N(C)C1=O (configuration not stated),–,–,inactive,-0.497% (inactive),45.8%,48%,inactive,inactive,inactive,–,–,inactive
CCC(=O)N1CCN(C(=O)c2ccccc2)CC1,inactive,–,inactive,0.685% (inactive),-9.69%,-7.51%,inactive,inactive,–,–,–,–
O=C(O)Cc1ccc(O)c(O)c1,inactive,inactive,inactive,-0.0553% (inactive),-16.6%,-14.9%,7.94 µM (active),inactive,inactive,inactive,–,inactive
COc1cc(/C=C(\C#N)C(=O)c2ccc(O)c(O)c2)cc(I)c1O,inactive,inactive,inactive,-0.482% (inactive),28.4%,26.2%,2.24 µM (active),inactive,inactive,–,–,–
N=S(=O)(O)Cc1noc2ccccc12,–,–,inactive,-0.718% (inactive),21.5%,20%,inactive,inactive,–,inactive,–,–
NC(Cc1cccc(-c2ccccc2CP(=O)(O)O)c1)C(=O)O (configuration not stated),–,–,inactive,1.29% (inactive),44.3%,44.8%,inactive,inactive,–,inactive,inactive,inactive
c1ccc(C2CN3CCSC3=N2)cc1 (configuration not stated),–,–,inactive,7.49% (inactive),0.909%,10.3%,inactive,inactive,–,inactive,inactive,–
Nc1nc2[nH]c(=O)cnc2c(=O)[nH]1,inactive,inactive,inactive,0.27% (inactive),60.5%,55.1%,inactive,inactive,inactive,inactive,inactive,inactive
COc1cc(CC(=O)O)ccc1O,inactive,inactive,inactive,-0.731% (inactive),56.6%,57.3%,inactive,inactive,inactive,inactive,inactive,inactive
CCN(CC)CCCCCCCCOC(=O)c1cc(OC)c(OC)c(OC)c1,inactive,inactive,inactive,0.792% (inactive),8.64%,11.3%,inactive,inactive,inactive,5.62 µM (active),7.08 µM (active),–
CC[N+](CC)(CC)CC(=O)Nc1c(C)cccc1C,inactive,inactive,inactive,4.67% (inactive),-3.7%,2.48%,inactive,inactive,inactive,inactive,inactive,inactive
O=C(O)C1=CCCN(CCON=C(c2ccccc2)c2ccccc2)C1,inactive,inactive,inactive,3.28% (inactive) and 2.71% (inactive),-11.1% and 10.2%,-9.11% and 11.8%,inactive,inactive,inactive,inactive,inactive,–
